Shown is part of a subset that was picked to be rich in hits.
DUX4 inh: DUX4-mediated transcription inhibition; 293T-iDUX4 ZSCAN4-Gaussia luciferase reporter, 24 h; active compounds read low; 0.8% of 37,000 active; activity change, negative = inhibition, % (test concentration not listed);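 active = mean inhibition of at least 10% in the main channel, exceeding the control channel by a set limit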;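 also: 0% = median of neutral control wells and -100% = median of positive control wells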
* hit, by the source's call; ! = not confirmed by another sample.

SMILES	DUX4 inh
CCCNC(=O)N1[C@H](C(=O)NC2CCC2)[C@@H](CO)[C@@H]2Cn3c(ccc(-c4ccccc4OC)c3=O)[C@@H]21	3
COc1cccc(S(=O)(=O)N2CCCCN3[C@H](CO)[C@H](c4ccc(C#CC5CC5)cc4)[C@@H]3C2)c1	-1
OC[C@H]1Nc2ccc(-c3cccc(F)c3)cc2[C@H]2[C@@H]1CCN2Cc1ccc(F)cc1	-32*
Cc1cccc(-c2ccc(C3[C@@H]4CN(C(=O)Nc5ccccc5)C[C@H]3N4)cc2)c1 (some centres undefined)	-2
C/C=C/c1ccc(C2[C@H]3CNC[C@@H]2N3Cc2ccc3c(c2)OCO3)cc1 (some centres undefined)	9
CC(=O)N1CC[C@@H]2[C@H]1c1cc(-c3cccc(F)c3)ccc1N[C@@H]2CO	22
Cc1ccc(CN2CC(=O)N3[C@H](C2)[C@H](c2ccc(-c4ccccc4F)cc2)[C@@H]3CO)cc1	2
OC[C@H]1Nc2ccc(-c3cccc(F)c3)cc2[C@@H]2[C@H]1CCN2Cc1ccc(F)cc1	-24*
CN(C)CC(=O)Nc1ccc2c(c1)[C@@H]1C[C@H](CC(=O)NCc3ccc(-c4ccccc4)cc3)O[C@H](CO)[C@@H]1O2	-7
C[C@H](CO)N1C[C@H](C)[C@H](CN(C)CC2CCCCC2)Oc2ccc(NS(=O)(=O)c3cccs3)cc2CC1=O	-1
Cc1ccccc1-c1ccc(C2[C@@H]3CN(S(=O)(=O)c4ccccc4C)C[C@H]2N3)cc1 (some centres undefined)	-36*!
C[C@H]1CN([C@@H](C)CO)C(=O)c2c(c3ccccc3n2C)-c2ccccc2CO[C@H]1CN(C)Cc1ccc(O)cc1	5
O=S(=O)(Cc1ccccc1)N1CCCCN2[C@H](CO)[C@H](c3ccc(-c4ccc(F)cc4)cc3)[C@@H]2C1	-7
COC(=O)C[C@H]1C[C@H]2c3cc(N)ccc3O[C@H]2[C@@H](CO)O1	4
CC(C)(O)C#Cc1ccc([C@@H]2[C@H]3CN(Cc4ccccc4F)CCCCN3[C@H]2CO)cc1	7
COCC#Cc1ccc2c(c1)O[C@@H](CN(C)S(=O)(=O)c1ccc(OC)cc1)[C@@H](C)CN([C@H](C)CO)S2(=O)=O	-1
C[C@H]1CN([C@@H](C)CO)C(=O)c2c(c3ccccc3n2C)-c2ccccc2CO[C@@H]1CN(C)C	-8
COc1cccc(-c2ccc(C3[C@H]4CNC[C@@H]3N4S(=O)(=O)Cc3ccccc3)cc2)c1 (some centres undefined)	4
CO[C@@H]1CN(C)C(=O)c2cc(NC(=O)c3cnccn3)ccc2OC[C@@H](C)N(C)C[C@@H]1C	2
O=S(=O)(c1ccccc1)N1C[C@@H]2N[C@H](C1)C2c1ccc(-c2cccnc2)cc1 (some centres undefined)	-13*!
COc1cccc(S(=O)(=O)N2C[C@@H]3N[C@H](C2)C3c2ccc(-c3ccccc3C)cc2)c1 (some centres undefined)	-36*!
C[C@@H]1CN([C@@H](C)CO)C(=O)c2c(c3ccccc3n2C)-c2ccccc2CO[C@H]1CN(C)Cc1ccc(-c2ccccc2)cc1	-2
O=C(NC[C@H]1N[C@H](CO)[C@@H]1c1ccc(C2=CCCC2)cc1)c1ccccc1	-1
CO[C@@H](CN(C)S(=O)(=O)c1cn(C)cn1)[C@@H](C)CN(C(=O)Nc1ccc(F)cc1)[C@@H](C)CO	-2
CN(C)C(=O)c1ccc(-c2ccc(C3[C@@H]4CN(C(=O)Cc5ccncc5)C[C@H]3N4)cc2)cc1 (some centres undefined)	16
SMILES	DUX4 inh
COCCNC(=O)C[C@H]1CC[C@H]2[C@@H](COC[C@H](O)CN2Cc2ccc(Cl)c(Cl)c2)O1	-1
O=C(C1CCC1)N1CC[C@@H]2[C@@H](CO)Nc3ccc(-c4cccc(F)c4)cc3[C@@H]21	11
CCNC(=O)[C@H]1[C@H](CO)[C@H]2Cn3c(ccc(C4=CCCCC4)c3=O)[C@@H]1N2Cc1cocn1	-3
COc1ccccc1S(=O)(=O)N1C[C@@H]2N[C@H](C1)C2c1ccc(-c2ccccc2C)cc1 (some centres undefined)	-42*!
COc1ccccc1-c1ccc([C@H]2[C@H](CO)N3CCCCN(Cc4ccncc4)C[C@@H]23)cc1	2
Cc1cccc(S(=O)(=O)N2CCCCN3[C@@H](CO)[C@H](c4ccc(-c5ccncc5)cc4)[C@@H]3C2)c1	-5
COc1ccc2c3c(n(C)c2c1)[C@@H](CO)NCC31CN(Cc2ccc(-c3ccccn3)cc2)C1	-3
COc1ccc2c3c([nH]c2c1)[C@@H](CO)N(C(=O)Nc1ccc(F)cc1)CC31CCN(Cc2nccs2)CC1	0
CN(C)CC(=O)Nc1ccc2c(c1)C(=O)N(C)[C@H]1CC[C@H](CC(=O)NCc3ccccc3)O[C@@H]1CO2	1
COCC(=O)N1CC(=O)N2[C@H](C1)[C@H](c1ccc(C#Cc3cccnc3)cc1)[C@@H]2CO	10
CO[C@H](CN(C)S(=O)(=O)c1cccc(Cl)c1)[C@H](C)CN(C(=O)Nc1ccccc1F)[C@@H](C)CO	-2
COc1cccc(-c2ccc(C3[C@@H]4CN(S(=O)(=O)c5ccccc5)C[C@H]3N4)cc2)c1 (some centres undefined)	-20*
C(=C\c1ccc(C2[C@@H]3CN(Cc4cccnc4)C[C@H]2N3)cc1)/c1ccccc1 (some centres undefined)	-45*!
N#Cc1cccc(-c2ccc(C3[C@@H]4CN(S(=O)(=O)Cc5ccccc5)C[C@H]3N4)cc2)c1 (some centres undefined)	-41*
COCC#Cc1ccc([C@@H]2[C@H](CO)N3CCCCN(Cc4ccncc4)C[C@@H]23)cc1	17
C[C@H]1CN([C@@H](C)CO)C(=O)c2c(c3ccccc3n2C)-c2ccccc2CO[C@H]1CN(C)Cc1cccc(C(=O)O)c1	-2
CCNC(=O)[C@H]1[C@H](CO)[C@H]2Cn3c(ccc(C4=CCCCC4)c3=O)[C@H]2N1Cc1ccc2c(c1)OCO2	-3
C[C@@H]1CN([C@H](C)CO)C(=O)c2c(c3ccccc3n2C)-c2ccccc2CO[C@H]1CN(C)C	4
COc1ccc2c3c(n(C)c2c1)[C@@H](CO)N(C(=O)c1ccc(F)cc1)CC31CN(C(=O)Nc2ccc(F)cc2)C1	-6
COc1ccccc1-c1ccc(C2[C@@H]3CN(C(=O)c4cccnc4)C[C@H]2N3)cc1 (some centres undefined)	10
O=C(C[C@H]1C[C@H]2c3cc(NC(=O)Cc4ccncc4)ccc3O[C@H]2[C@H](CO)O1)NCc1ccc(-c2ccccc2)cc1	-68*
N#Cc1cccc(-c2ccc(C3[C@@H]4CN(C(=O)C5CCCCC5)C[C@H]3N4)cc2)c1 (some centres undefined)	-52*!
C[C@@H]1CN([C@@H](C)CO)C(=O)c2ccccc2-c2ccccc2CO[C@H]1CN(C)Cc1ccccc1C(F)(F)F	-7
C[C@@H]1CN([C@@H](C)CO)C(=O)c2c(c3ccccc3n2C)-c2ccccc2CO[C@H]1CN(C)Cc1cccc2c1OCCCO2	-31*
CC(=O)N1[C@H](CN(C)C(=O)c2ccccc2F)[C@@H](c2ccccc2)[C@@H]1CO	2
C[C@@H]1CN([C@H](C)CO)C(=O)c2c(c3ccccc3n2C)-c2ccccc2CO[C@@H]1CN(C)C(=O)c1ccc(F)cc1	-6
COc1cccc(-c2ccc(C3[C@@H]4CN(S(=O)(=O)c5cccc(Cl)c5)C[C@H]3N4)cc2)c1 (some centres undefined)	-7
